# Hits are enriched below; roughly 7.5% of the tested compounds scored in any of these assays.
# NPC1 prom act: activators of NPC1 promoter; 2.4% of 320,000 active; Huh7 NPC1 promoter luciferase reporter, 24 h; Potency, µM (doses to about 9.22 µM), inactives show at the top dose activation, hits mostly activators; further: % of control where 0% means no effect; nearly all actives have a fitted effect of over 60% in size
#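 In 1536-well qHTS, Huh7 cells harboring an NPC1 promoter–luciferase construct received compound for 24 h; activation was quantified by luminescence following luciferase reagent addition.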
# ELG1 genotoxic: inducers of genotoxicity in HEK293T ELG1-luciferase cells; HEK293T ELG1-luciferase reporter, luminescence, 16 h; Potency, µM (doses to about 46 µM), inactives show at the top dose activity change, positive = activation, most hits filed as activators; 1.3% of 330,000 active; further: % of control where 0% means no effect; nearly all actives have a fitted effect of over 60% in size
#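 Luminescence read-out: rising ELG1-luciferase signal, reflecting elevated ELG1 protein under genetic stress, flags genotoxic compounds. Cells were treated for 16 hr at 37 °C before ONE-Glo detection.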
# FLuc counter: inhibits or activates purified firefly luciferase, miR-21 counter-screen. purified FLuc, Km substrates, luminescence inhibition. Potency, µM (doses to about 57.5 µM), inactives show at the highest dose activity change, negative = inhibition, actives largely listed as inhibitors. 6.9% of 360,000 active. AID 588342;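 further: plate controls were vehicle for no effect and reference inhibitor for full effect; nearly all actives have a fitted effect of over 55% in size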
# Target sequence (P08659 whole entry, looked up): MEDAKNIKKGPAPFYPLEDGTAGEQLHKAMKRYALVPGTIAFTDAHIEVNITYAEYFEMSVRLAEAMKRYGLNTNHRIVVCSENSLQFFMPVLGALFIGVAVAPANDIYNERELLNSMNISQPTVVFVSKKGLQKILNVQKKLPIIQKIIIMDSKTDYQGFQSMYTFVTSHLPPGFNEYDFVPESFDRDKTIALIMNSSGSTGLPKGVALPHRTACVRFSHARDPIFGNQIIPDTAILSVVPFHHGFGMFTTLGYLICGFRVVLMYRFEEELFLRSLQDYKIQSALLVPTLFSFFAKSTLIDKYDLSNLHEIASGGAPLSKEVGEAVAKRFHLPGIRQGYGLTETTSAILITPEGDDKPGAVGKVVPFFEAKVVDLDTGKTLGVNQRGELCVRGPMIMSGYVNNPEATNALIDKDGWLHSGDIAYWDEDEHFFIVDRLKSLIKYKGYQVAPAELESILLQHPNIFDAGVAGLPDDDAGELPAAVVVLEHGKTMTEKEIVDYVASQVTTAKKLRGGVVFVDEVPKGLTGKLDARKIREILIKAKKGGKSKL
#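 Purified P. pyralis luciferase, 10 nM final, with Km-level 10 uM D-luciferin and 10 uM ATP in 50 mM Tris acetate pH 7.5, 10 mM Mg acetate, 0.01% Tween-20, 0.05% BSA; 6-point qHTS titration about 60 µM downward; luminescence read.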
# Rab9 promoter act: Rab9 promoter activation | Huh7 Rab9 promoter-luciferase reporter, luminescence, 24 h | Potency, µM (top dose mostly 9.22 µM), for the others: at the highest dose activation, negative = inhibition, usual class: activators | 2.8% of 320,000 active; further: % of control where 0% means no effect; nearly all actives have a fitted effect of over 60% in size
#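 Cells were plated at 1500 per well in reduced-serum medium with 10% FBS and left 2 h. Compound in DMSO was then added for 24 h at 37 °C. Reporter signal was read by luminescence after 10 min with luciferase detection reagent.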
# SMN2 splice up: SMN2 splice variant enhancement. Potency, µM (titrated, usually from 46.1 µM), inactives show top-dose activity change, positive = activation, most hits filed as activators. AID 1458. 2.8% of 210,000 active. HEK293 SMN2-luciferase splicing reporter, luminescence, 30-36 h; further: % of control where 0% means no effect; nearly all actives have a fitted effect of over 55% in size
#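 HEK293 cells carry an SMN2 […]–luciferase reporter in which exon 7 inclusion puts luciferase in frame. Cells were plated 10-12 h before compound addition, then incubated 30-36 h at 37C. ONE-Glo luminescence was read; sodium butyrate at 4.5 mM final served as control.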
# Luc counter: counter-screen: inhibitors of Kinase-Glo firefly luciferase | Q27757 | Kinase-Glo luciferase, ATP luminescence, 8 min | Potency, µM (top dose mostly 38.3 µM), without a hit: at the top dose activity change, negative = inhibition, usual class: inhibitors | 0.28% of 200,000 active | AID 1379; further: on the % scale 0 is the no-effect control and ±100 the full control effect; nearly all actives have a fitted effect of over 60% in size
#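 Inhibition of Kinase-Glo luciferase light generation was assessed at 10 uM ATP in pH 7.2 imidazole buffer, with luminescence measured after eight minutes at ambient temperature.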
# Active calls of the source: *; ? = inconclusive; . = no result shown; [ ] = remark or other dose. The call rests on the fitted dose curve; in most records, active means well fitted curve in the direction sought with a large enough effect; inconclusive means small, poorly fitted or top-dose-only effect, or another doubt; inactive means no such curve, though single readings can be large; an effect the other way counts as inactive or inconclusive. Potency means the concentration at half of the fitted maximal effect.
SMILES,NPC1 prom act,ELG1 genotoxic,FLuc counter,Rab9 promoter act,SMN2 splice up,Luc counter
CC(OC(=O)CN1C(=O)NC2(CCCC2)C1=O)C(=O)Nc1cccc(Cl)c1 (stereo not drawn),-5.7%,2.2%,4.1%,7.4%,.,.
COc1ccc2ccccc2c1/C=N/Nc1ccc(Cl)c(C(=O)O)c1,?,11.5%,?,?,.,.
Cc1cc(N2CCOCC2)n2ncc(-c3ccc(Cl)cc3)c2n1,2.24µM*,?,0.601µM*,0.631µM*,.,.
O=C(O)CCC(=O)c1ccc2c(c1)OCCCO2,-7.3%,5.4%,-3.0%,3.5%,14.6%,-4.3%
Cc1cccc(NC(=O)CSc2nc(N)c(NC(=O)c3cccs3)c(=O)[nH]2)c1C,-1.5%,0.0%,?,-8.4%,1.0%,-1.4%
COc1cccc(/C=N/NC(=O)CN(C)S(=O)(=O)c2ccccc2)c1OC,19.5%,7.8%,21.3µM*,18.8%,.,.
O=C(/C=C/c1ccco1)Nc1ccc(C(=O)N2CCOCC2)cc1,9.6%,2.7%,?,2.6%,20.8%,-4.1%
O=C(c1ccc2oc(CCCc3ccccc3)nc2c1)N1CCCC1,3.16µM*,9.2µM*,8.49µM*,1.78µM*,.,.
O=C(CSc1nnc(SCc2ccccc2)s1)N/N=C/C=C\c1ccco1,-2.3%,-2.1%,?,-7.2%,-3.6%,-1.2%
CCc1ccccc1Nc1nc(N)nc(CSc2nnnn2C)n1,-1.4%,9.9%,1.5%,21.2%,20.6%,9.6%
COc1ccc(NC(=O)c2ccc(NC(=O)CCS(=O)(=O)c3cccs3)cc2)cc1Cl,.,.,4.9%,.,15.8µM*,.
Cc1nnsc1-c1nc2ccccc2[nH]1,6.5%,-0.1%,-7.6%,0.0%,-14.5%,-3.7%
Cc1ccc(S(=O)(=O)N2CCCCC2)cc1NC(=O)COC(=O)c1ccc(=O)[nH]c1,0.6%,2.3%,1.2%,-2.4%,.,.
Cc1ccc(C(=O)NNC(=O)c2ccc(S(=O)(=O)N(C)c3ccccc3)cc2)cc1,-0.9%,-0.1%,1.7%,2.0%,.,.
O=C(COc1ccc(Br)cc1Br)NC1CCCC1,-0.5%,21.5%,16.9µM*,0.3%,-56.8%,1.6%
Cc1ccccc1CN1CCc2nc(Nc3ccc4c(c3)OCCO4)ncc2C1,.,.,13.5µM*,.,.,.
COc1ccccc1NC(=O)Nc1cccc(C(=O)O)c1,?,0.6%,12µM*,?,-13.6%,-6.0%
Cc1ccc(Nc2nc(N)nc(CSc3nccn3C)n2)c(C)c1,?,14.6µM*,?,?,90.5%,0.1%
COc1ccc(O)c(C(=O)CC(=O)c2ccccc2C)c1,?,?,?,3.16µM*,.,-1.1%
N/C(=N\OC(=O)c1ccccc1Cl)c1ccc(Cl)cc1,19.8%,2.59µM*,1.35µM*,?,15.8µM*,-2.9%
COc1ccc(-c2nc3ccccc3nc2-c2ccc(OC)c(OC)c2)cc1OC,0.6%,3.5%,4.5%,6.9%,.,.
CN(C)c1ccc(/C=N/NC(=O)C(O)(c2ccccc2)c2ccccc2)o1,-1.9%,-0.9%,0.0%,-3.9%,-5.6%,0.6%
CCCCc1ccc(/C=C2\C(=O)c3ccccc3C(O)=C2C(=O)OCC)cc1,-1.3%,0.6%,10.7µM*,-1.9%,8.1%,-4.8%
Nc1ccccc1SCc1cn2ccccc2n1,2.24µM*,?,6.75µM*,1.78µM*,11.2µM*,-8.3%
Cc1cccc(Nc2nnc(-n3nc(C)cc3C)c3ccccc23)c1,.,.,?,.,136.7%,.
CCOc1ccc(S(=O)(=O)NCC2CCCO2)c2ccccc12 (stereo not drawn),-3.6%,0.1%,-1.6%,-4.3%,.,.
Cc1ccc(S(=O)(=O)Nc2ccc3cn[nH]c3c2)cc1,-0.8%,-0.5%,0.3%,-1.7%,.,.
CCOc1ccc2oc(C(=O)O)c(C)c2c1,17.7%,9.2%,?,21.7%,.,.
Cc1ccc(C)c(OCc2cc(C(=O)N3CCOCC3)no2)c1,22.7%,?,21.3µM*,?,.,.
O=C(/C=C/c1ccc(Cl)c(Cl)c1)NCCCn1ccnc1,-4.5%,17.0%,?,0.1%,.,.

# Compound activity from PubChem.
